Screening results as filed in PubChem.
An excerpt weighted towards active compounds, which were near 9.5% of everything screened.
Pf growth 48h = Primary qHTS for delayed death inhibitors of the malarial parasite plastid, 48 hour incubation. P. falciparum luciferase growth in erythrocytes, 48 h. Potency, µM (series often up to 28.7 µM), without a hit: at the top dose activity change, negative = inhibition, usual class: inhibitors. hit rate 5.9% among 310,000; note: % is set by controls: 0 for no effect and ±100 for the full control effect
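First compound was added to culture medium, then infected red cells at 0.1% parasitemia and 2% hematocrit (final). After incubation at 37 C under 5% CO2, luciferase detection reagent was dispensed and light output recorded.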
SARS PLpro yeast = qHTS of Yeast-based Assay for SARS-CoV PLP; AID 485353, 2010; Potency, µM (titrated, usually from 32.9 µM), for inactives: at the top dose activity, positive = growth rescue, actives largely listed as activators; S. cerevisiae expressing SARS-CoV PLpro, growth rescue; hit rate 0.19% among 330,000; calls by dose curve; note: 0% is about no effect; nearly all actives have a fitted effect of over 55% in size
RE007 growth inh = qHTS Assay for Inhibitors of the HIV-1 protein Vpr; S. pombe RE007 Vpr strain, BacTiter-Glo ATP luminescence, 24 h; Potency, µM (top dose mostly 92.2 µM), inactives show at the highest dose activity change, negative = less growth, actives largely listed as inhibitors; hit rate 0.21% among 360,000; AID 651644, 2012; active = well fitted falling curve with a large enough effect; inconclusive = small, poorly fitted or top-dose-only effect; inactive = no such curve, though single readings can be large or run the other way; note: % is set by controls: 0 for no effect and ±100 for the full control effect; nearly all actives have a fitted effect of over 50% in size
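Fission yeast RE007 carrying one integrated HIV-1 vpr copy, seeded at OD 0.01 in PMG+AL medium with 23 nL pinned compound. Grown 24 h at 30 degrees; viability read by BacTiter-Glo luminescence after 5 min.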
NS1 inh = qHTS Assay for Inhibitors of Influenza NS1 Protein Function; Potency, µM (titrated, usually from 46.1 µM), inactives show at the highest dose activity, positive = more growth; hit rate 0.4% among 270,000; AID 2326, 2010; calls by dose curve; note: actives are rising curves; nearly all actives have a fitted effect of over 50% in size
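Read-out: OD600 growth recovery of NS1-expressing budding yeast. Cells grown overnight at 30C in -URA glucose medium, washed, resuspended and diluted 1:100 in 2% galactose assay medium, pH 6.0. Same strain lacking NS1 served as positive control.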
Pf growth 96h = Primary qHTS for delayed death inhibitors of the malarial parasite plastid, 96 hour incubation | P. falciparum luciferase reporter growth, 96 h | Potency, µM (series often up to 28.7 µM), without a hit: top-dose activity change, negative = inhibition, most hits filed as inhibitors | hit rate 6.9% among 320,000 | AID 504834, 2011; note: % is set by controls: 0 for no effect and ±100 for the full control effect
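Two parasite generations (96 h, 37 C, 5% CO2) of compound exposure in infected erythrocytes (0.05% parasitemia, 2% hematocrit). Luciferase-reporter P. falciparum; decreased luminescence indicates inhibited growth, aimed at apicoplast-acting delayed death.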
An asterisk follows results filed as active; ? = inconclusive; . = no result shown; [ ] = remark or other dose. Unless noted, calls come from the whole dose curve; as a rule, active = well fitted inhibition curve with a large enough effect; inconclusive = small, poorly fitted or top-dose-only effect, or another doubt; inactive = no such curve, though single readings can be large or run the other way. Potency is the fitted concentration of half-maximal effect.

SMILES | Pf growth 48h | SARS PLpro yeast | RE007 growth inh | NS1 inh | Pf growth 96h
COc1ccc(N=Nc2cc(C)c(O)c(CN3CCCCC3)c2)cc1 | 0.26µM* | 1% | -12% | -1% | 0.26µM*
O=C(NCCCN1CCCCC1)c1ccc(CS(=O)c2ccc(F)cc2)o1 (configuration not stated) | 27% | 3% | -1% | -6% | ?
COc1ccc(C)cc1NC(C)C(=O)NC(=O)NC1CCCCC1 (configuration not stated) | 13µM* | -2% | 20% | . | ?
CCC(C)(C)C1CCc2nc3ccccc3c(C(=O)OC(C)C(=O)Nc3c(C)n(C)n(-c4ccccc4)c3=O)c2C1 (configuration not stated) | ? | -9% | -5% | 7% | 10µM*
COc1ccccc1N1CCN(C(=O)c2cccc(N3C(=O)NC4CC3(C)Oc3ccccc34)c2)CC1 (configuration not stated) | 12µM* | -2% | 4% | -7% | 1%
COc1ccc(Br)cc1S(=O)(=O)N1CC(C)OC(C)C1 (configuration not stated) | -21% | -9% | 22% | -5% | -2%
Cn1c(SCC(=O)Nc2cccnc2Cl)nnc1-c1ccco1 | . | . | -7% | . | .
C[C@H]1C[C@@H]2[C@H]3CCC4=CC(=O)C=C[C@@]4(C)[C@@]3(Cl)[C@@H](O)C[C@]2(C)[C@]1(OC(=O)c1ccco1)C(=O)CCl | 4.5µM* | . | . | . | 2µM*
Cc1ccc(-n2sc3cc(F)ccc3c2=O)c(C)c1 | . | . | 11µM* | . | .
CCCCC(=O)Nc1ccc(C(=O)Nc2ccc(OC)cc2[N+](=O)[O-])cc1 | -22% | 13% | . | 2% | 3.7µM*
O=C1COc2ccc(S(=O)(=O)N3CCN(c4cccc(Cl)c4)CC3)cc2N1 | 13% | 10% | 4% | 5% | 13µM*
O=C1N(c2ccccc2C(F)(F)F)O[C@@]1(c1ccccc1)C1CCCC1 | 0.74µM* | -15% | 2% | . | 0.83µM*
CN(CC(=O)Nc1cccc(C(F)(F)F)c1)C1=NS(=O)(=O)c2ccccc21 | . | 3% | -12% | . | .
O=C(O)CCc1nc2cc(C(F)(F)F)ccc2n(Cc2ccccc2)c1=O | -12% | -1% | 20% | 4% | -13%
CCc1nc2ccc(C(=O)Nc3cc(-c4ccccc4)ccc3OC)cn2c1N(C=O)CCC(C)C | . | . | -18% | . | .
Cc1ccc2c(c1)[C@@H]1CN(C)CC[C@@H]1N2C(=O)Nc1cccc(C(F)(F)F)c1 | . | 4% | -20% | 4% | 0.83µM*
CC1CN(CC(O)COCc2ccc3c(c2)OCO3)CC(C)O1 (configuration not stated) | 8% | 23% | 7% | 1% | 26%
Cc1ccc(NC(=O)c2ccc(-c3nn(C)c(=O)c4ccccc34)cc2)cc1 | . | 4% | 11% | -55% | 10µM*
COc1ccc(C(=O)C[n+]2ccc3c(c2)nc(-c2cc(OC)c(OC)cc2OC)n3C)cc1 | 3.3µM* | -1% | -5% | 18% | 1µM*
OCCNCc1cccc2ccccc12 | 24% | 0% | -6% | 3% | -28%
Cc1ccc(-c2cn(-c3ccc(OC(F)F)cc3)c3[n+]2CCCCC3)cc1 | 1.3µM* | 0% | 1% | 5% | ?
Cc1nc2ccccc2nc1-c1ccc(N=[N+]([O-])c2ccc(-c3nc4ccccc4nc3C)cc2)cc1 | . | . | . | -8% | .
CCn1nc(C)c(CN2CCCC(CNS(=O)(=O)c3ccc(OC)cc3)C2)c1C (configuration not stated) | 9% | 1% | 6% | ? | ?
Cn1c(Cl)cnc1C(O)c1ccccc1 (configuration not stated) | 8% | -1% | 1% | -3% | 6.6µM*
CCOC(=O)Nc1ccc(S(=O)(=O)N2CCOCC2)cc1 | 37% | 7% | 19% | -10% | 2%
SMILES | Pf growth 48h | SARS PLpro yeast | RE007 growth inh | NS1 inh | Pf growth 96h
CC[C@H]1CN2CCC1C[C@@H]2[C@H](O)c1ccnc2ccc(OC)cc12 (some centres not stated) | . | . | -8% | . | .
CCCOC(=O)c1ccc(-[n+]2c(-c3ccccc3)cc(-c3ccccc3)cc2-c2ccccc2)cc1 | 2.3µM* | 2% | 0% | . | 1.3µM*
Cc1cc(N/N=C/c2ccccc2)nc(NCc2ccccc2)n1 | 2.3µM* | -21% | 5% | -17% | 1.5µM*
Cc1ccc(-c2nnc3ccc(SCC(=O)Nc4cc(C)on4)nn23)cc1 | ? | 10% | 3% | -3% | -28%
Cc1nc2ccccc2c(=O)n1C1CCCCCC1 | ? | 4% | 21% | -8% | 20%
Cc1cc(=O)oc2c3c(cc(OCC(=O)NCc4cccnc4)c12)OC(C)(C)CC3 | ? | 5% | -8% | -11% | ?
COc1ccc(C2CN=NC2C(=O)c2ccccc2)cc1 (configuration not stated) | 15µM* | -1% | . | -1% | 9.3µM*
COc1ccc(-n2c(/C=C/c3ccc(O)c(O)c3)nc3ccccc3c2=O)cc1 | 5.2µM* | 0% | -26% | -17% | 2.3µM*
COC(=O)C1=C(c2ccc(Cl)c(C(F)(F)F)c2)C[C@@H]2CC[C@H]1N2C(=O)NCCOc1ccccc1 | 12µM* | -14% | 13% | . | 4.7µM*
CCOC(=O)c1sc(NC(=O)c2ccc(S(=O)(=O)N3CCOCC3)cc2)cc1C | ? | -2% | 1% | -46% | 5.9µM*
COc1ccccc1CN(Cc1nc2ccccc2c(=O)[nH]1)C(=O)Nc1ccc(C)cc1 | ? | -3% | -1% | -20% | .
COc1ccc(C(=O)N/C(=C\c2cccc3ccccc23)C(=O)N2CCN(C)CC2)cc1OC | 5% | 0% | 8% | . | 9%
O=C(Nc1cc(Cl)ccc1N1CCOCC1)c1ccc(=O)[nH]c1 | . | 3% | -9% | . | .
O=C(O)C1C2CCC1C(O)C2 (configuration not stated) | . | . | -3% | . | .
COc1cccc(NC(=O)CN(C)C(=O)CSc2ccc3c(c2)OCCO3)c1 | -24% | -1% | 1% | . | ?
O=C(CN(Cc1ccc2c(c1)OCO2)C(=O)CNC(=O)c1ccco1)NC1CCCCC1 | 8% | 17% | -8% | 0% | 7.4µM*
COc1cc2[nH]c(=O)n(CCCC(=O)NCCc3ccccc3)c(=O)c2cc1OC | ? | 6% | 12% | 3% | 5.2µM*
O=C(CN1C(=O)CSc2ccc(S(=O)(=O)N3CCCCC3)cc21)NCc1ccccc1Cl | ? | 1% | -7% | -5% | 31%
CCc1nnc(NC(=O)c2ccc(S(=O)(=O)N3CCc4ccccc4C3)cc2)s1 | -6% | -6% | -12% | 7% | 27%
COc1ccccc1CNC(=O)C1CCN(c2ncnc3c2nc2n3CCCCC2)CC1 | -9% | 0% | -11% | 0% | -14%
